From PubChem BioAssay AID1159580 (chemical genetic matrix, 2015)
Several values for one entry are separate records, joined by “and”; a condition that tells them apart may be missing. Equal values may be shown once. The campaign covered roughly 5,500 compounds. About 2,000 (36%) were called active. Not shown: some 18% with an inconclusive outcome. Cut-off read from the data, not from the text of the source: active = normalized growth mostly below about 0.91 (no sharp cut-off); inconclusive = no clear call, values can overlap the other calls; inactive = mostly above about 0.92. This is one part of the list.

Test: chemical genetic growth profiling, strain panel (AID 1159580);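 note: tested at 20 µM; growth read once vehicle control cultures reached saturation at 30 °C; 1 = growth at the plate median or of vehicle wells; lower values mean less growth of the strain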
Conditions: S. cerevisiae deletion strains, growth OD

Measured: normalized growth

CNC(Cc1c[nH]c2ccccc12)C(=O)O (stereo not drawn)
inactive: locus YAL013W, strain DEP1, hits give low values 0.988 | locus YAL021C, strain ccr4, hits give low values 0.972 | locus YAL026C, strain drs2, hits give low values 0.982 | locus YAL030W, strain snc1, hits give low values 0.974 | locus YBL061C, strain skt5, hits give low values 0.986 | locus YBR009C, strain hhf1, hits give low values 0.976 | locus YBR021W, strain FUR4, hits give low values 1 | locus YBR023C, strain chs3, hits give low values 0.994 | locus YBR171W, strain sec66, hits give low values 0.986 | locus YBR229C, strain ROT2, hits give low values 0.959 | locus YBR231C, strain swc5, hits give low values 1 | locus YBR279W, strain paf1, hits give low values 0.997 | locus YCL011C, strain gbp2, hits give low values 0.985 | locus YCL016C, strain dcc1, hits give low values 0.976 | locus YCL029C, strain bik1, hits give low values 0.996 | locus YCL061C, strain MRC1, hits give low values 0.983 | locus YCL069W, strain vba3, hits give low values 0.977 | locus YCR088W, strain abp1, hits give low values 0.991 | locus YDL005C, strain med2, hits give low values 0.975 | locus YDL035C, strain GPR1, hits give low values 0.931 | locus YDL040C, strain nat1, hits give low values 0.976 | locus YDL074C, strain BRE1, hits give low values 0.981 | locus YDL101C, strain DUN1, hits give low values 0.982 | locus YDL134C, strain PPH21, hits give low values 0.972 | locus YDL185W, strain tfp1, hits give low values 0.97 | locus YDL192W, strain arf1, hits give low values 0.986 | locus YDR001C, strain nth1, hits give low values 0.976 | locus YDR069C, strain doa4, hits give low values 0.991 | locus YDR101C, strain arx1, hits give low values 1.04 | locus YDR137W, strain rgp1, hits give low values 1.01 | locus YDR159W, strain sac3, hits give low values 0.986 | locus YDR162C, strain NBP2, hits give low values 0.994 | locus YDR195W, strain ref2 0.944 | locus YDR297W, strain sur2, hits give low values 0.99 | locus YDR318W, strain mcm21, hits give low values 0.973 | locus YDR334W, strain swr1, hits give low values 0.983 | locus YDR335W, strain msn5, hits give low values 0.987 | locus YDR388W, hits give low values 0.989 | locus YDR392W, strain spt3, hits give low values 0.963 | locus YDR502C, strain sam2, hits give low values 0.992 | locus YEL003W, strain gim4, hits give low values 1 | locus YEL037C, strain rad23, hits give low values 0.978 | locus YEL061C, strain CIN8 (second series), hits give low values 0.976 | locus YEL061C, strain CIN8, hits give low values 0.987 | locus YER015W, strain faa2, hits give low values 0.986 | locus YER016W, strain bim1, hits give low values 0.988 | locus YER110C, hits give low values 0.99 | locus YER111C, strain swi4, hits give low values 0.988 | locus YER155C, strain BEM2 (second series), hits give low values 0.996 | locus YER155C, strain BEM2, hits give low values 1 | locus YER167W, strain BCK2, hits give low values 1.01 | locus YFR010W, strain ubp6, hits give low values 0.988 | locus YGL078C, strain dbp3, hits give low values 0.996 | locus YGL086W, strain mad1, hits give low values 1.02 | locus YGL167C, strain pmr1, hits give low values 0.971 | locus YGL173C, strain kem1, hits give low values 0.996 | locus YGL227W, strain vid30, hits give low values 0.988 | locus YGL240W, strain doc1, hits give low values 1 | locus YGL248W, strain PDE1, hits give low values 0.972 | locus YGL253W, strain hxk2, hits give low values 0.995 | locus YGR135W, strain pre9, hits give low values 0.973 | locus YGR252W, strain gcn5, hits give low values 0.929 | locus YHR013C, strain ard1, hits give low values 0.978 | locus YHR027C, strain rpn1, hits give low values 0.982 | locus YHR030C, strain SLT2, hits give low values 1 and 0.971 | locus YHR079C, strain IRE1 (second series), hits give low values 0.991 | locus YHR079C, strain IRE1, hits give low values 0.97 | locus YHR094C, strain hxt1, hits give low values 0.979 | locus YHR129C, strain ARP1, hits give low values 0.996 | locus YHR142W, strain chs7, hits give low values 0.986 | locus YHR200W, strain rpn10, hits give low values 0.986 | locus YIL066C, strain RNR3, hits give low values 0.973 | locus YIL073C, strain SPO22, hits give low values 0.977 | locus YIL125W, strain kgd1, hits give low values 0.994 | locus YIR030C, strain dcg1, hits give low values 0.997 | locus YJL092W, strain hpr5, hits give low values 0.977 | locus YJL095W, strain BCK1 (second series), hits give low values 0.981 | locus YJL095W, strain BCK1, hits give low values 0.973 and 1.05 | locus YJL115W, strain asf1, hits give low values 0.971 | locus YJL129C, strain trk1, hits give low values 0.971 | locus YJL134W, strain LCB3, hits give low values 0.985 | locus YJL154C, strain vps35, hits give low values 0.986 | locus YJL164C, strain tpk1, hits give low values 0.968 | locus YJL166W, strain qcr8, hits give low values 0.99 | locus YJL168C, strain set2, hits give low values 0.992 | locus YJL187C, strain SWE1 (second series), hits give low values 0.971 | locus YJL187C, strain SWE1, hits give low values 0.99 | locus YJR043C, strain POL32, hits give low values 0.974
